Among the data in PubChem BioAssay (Tox21) are Potency values, retold here.

Values joined by “and” are separate entries in the source; they are usually repeats but may differ in a detail not shown here. Identical values can stand only once. Where a structure was tested more than once in an assay, its records may differ in their call. Active and inactive are the calls of the source. Where a call stands in place of a potency, no number is given. Calls follow the shape of the full dose curve.

System in the first experiment: not listed separately
Put plainly: qHTS assay to identify small molecule antagonists of the estrogen receptor alpha (ER-alpha) signaling pathway - cell viability counter screen (AID 743074).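 Also: HEK293 cells carrying ER-alpha-UAS-bla reporter stimulated with 17beta-estradiol; nearly all actives have a fitted effect of over 45% in size.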 As to conditions: ERalpha-bla HEK293 viability, CellTiter-Glo luminescence, 18 h; series mostly up to 69.4 µM. For orientation: In qHTS, concentration-response curves come from the screen itself.
Turning to `CC(=O)Nc1ccc2c(c1)Cc1cc(NC(C)=O)ccc1-2`, the Potency entry was “inactive”.
The same measure, in the same setting: the same measure for `CC(C)(Oc1ccc(Cl)cc1)C(=O)O`: “inactive”; for `IC(I)I`: “inactive”; for `CCC(Cc1c(I)cc(I)c(N)c1I)C(=O)O` (centres undefined): “inactive”.
As to `CCC(=O)O[C@H]1[C@H](O[C@@H]2[C@@H](C)[C@H](O[C@H]3C[C@@](C)(OC)[C@@H](O)[C@H](C)O3)[C@@H](C)C(=O)O[C@H](CC)[C@@](C)(O)[C@H](O)[C@@H](C)C(=O)[C@H](C)C[C@@]2(C)O)O[C@H](C)C[C@@H]1N(C)C`, the Potency entry was “inactive”.
The same measure, in the same setting: the same measure for `C[C@]12CC[C@@H]3c4ccc(O)cc4CC[C@H]3[C@@H]1CC[C@H]2O`: “inactive”.

The target of the next experiment is Estrogen receptor (Homo sapiens) (UniProt P03372). Put plainly: qHTS assay to identify small molecule agonists of the estrogen receptor alpha (ER-alpha) signaling pathway (AID 743075).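 Also: HEK293 GripTite cells with ER-alpha and UAS-driven beta-lactamase reporter.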 Also: potency is read from the fitted curve at half-maximal effect. As to conditions: HEK293 ER-alpha-UAS-bla, beta-lactamase FRET ratio, 18 h; series mostly up to 70.1 µM.
Sequence of Estrogen receptor (Homo sapiens) (P03372 whole entry, looked up): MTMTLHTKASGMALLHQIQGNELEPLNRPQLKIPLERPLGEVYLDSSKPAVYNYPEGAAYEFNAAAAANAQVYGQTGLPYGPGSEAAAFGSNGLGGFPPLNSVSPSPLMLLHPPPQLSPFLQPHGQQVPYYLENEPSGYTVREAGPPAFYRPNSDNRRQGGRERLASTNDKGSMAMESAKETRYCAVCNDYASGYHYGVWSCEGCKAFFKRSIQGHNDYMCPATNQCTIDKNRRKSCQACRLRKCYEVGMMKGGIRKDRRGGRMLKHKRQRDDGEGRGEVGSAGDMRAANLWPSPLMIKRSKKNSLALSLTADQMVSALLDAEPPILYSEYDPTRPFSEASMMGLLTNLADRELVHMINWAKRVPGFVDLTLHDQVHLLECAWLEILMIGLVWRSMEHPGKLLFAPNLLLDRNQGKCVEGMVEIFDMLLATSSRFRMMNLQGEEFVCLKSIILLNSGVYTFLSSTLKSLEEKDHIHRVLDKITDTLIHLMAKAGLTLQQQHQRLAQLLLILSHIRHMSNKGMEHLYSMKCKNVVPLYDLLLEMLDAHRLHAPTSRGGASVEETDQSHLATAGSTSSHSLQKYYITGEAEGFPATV
On to `OC[C@H]1O[C@@H]2O[C@H]3[C@H](O)[C@@H](O)[C@@H](O[C@H]4[C@H](O)[C@@H](O)[C@@H](O[C@H]5[C@H](O)[C@@H](O)[C@@H](O[C@H]6[C@H](O)[C@@H](O)[C@@H](O[C@H]7[C@H](O)[C@@H](O)[C@@H](O[C@H]1[C@H](O)[C@H]2O)O[C@@H]7CO)O[C@@H]6CO)O[C@@H]5CO)O[C@@H]4CO)O[C@@H]3CO`, for which the Potency entry is “inactive”.
Turning to `c1ccc2cc3ccccc3cc2c1`, the Potency result is “inactive”.
The same measure, in the same setting: next, `CC1(C)O[C@@H]2C[C@H]3[C@@H]4C[C@H](F)C5=CC(=O)C=C[C@]5(C)[C@@]4(F)[C@@H](O)C[C@]3(C)[C@]2(C(=O)CO)O1`: “inactive”; `CC1=CC(C)(C)Nc2ccccc21`: “inactive”; `CCCCCC1C(=O)CCC1CC(=O)OC` (centres undefined): “inactive”.
The same measure, in the same setting: next, `CN(Cc1cnc2nc(N)nc(N)c2n1)c1ccc(C(=O)N[C@@H](CCC(=O)O)C(=O)O)cc1`: “inactive”; `Nc1ccc2c(c1)C(=O)c1ccccc1C2=O`: “inactive”.
Still for that read-out and setting: the same measure for `c1ccc2c(c1)ccc1cc3c(ccc4ccccc43)cc12`: “inactive and 19.3 µM [fluorescent] (active)”.
With `CC(=O)[C@@]1(O)CC[C@H]2[C@@H]3C[C@H](C)C4=CC(=O)C=C[C@]4(C)[C@@]3(F)[C@@H](O)C[C@@]21C`, the Potency result is “inactive”.
Same read-out and setting: the same measure for `COC(=O)C(C)Oc1ccc(Oc2ncc(C(F)(F)F)cc2Cl)cc1` (centres undefined): “inactive”; for `O=C(O)c1cc(=O)[nH]c(=O)[nH]1`: “inactive”.
On the same count and under the same terms, next, `Nc1ccc(O)c(N)c1`: “inactive”; `Cc1ccc(/C(=C\CN2CCCC2)c2ccccn2)cc1`: “inactive”; `Cc1ccc([N+](=O)[O-])c(C)c1`: “inactive”.
`OC[C@@H](O)[C@@H](O[C@@H]1O[C@H](CO)[C@H](O)[C@H](O)[C@H]1O)[C@H](O)[C@@H](O)CO`: the Potency was 3.38 µM [inconclusive] (active) and inactive.
Still for that read-out and setting: the same measure for `CC(=O)Nc1ccc2c(c1)Cc1cc(NC(C)=O)ccc1-2`: “inactive”; for `CCC(Cc1c(I)cc(I)c(N)c1I)C(=O)O` (centres undefined): 8.11 µM [inconclusive] (active) and 5.32 µM [activator] (active).
Still for that read-out and setting: next, `COc1ccc(-c2coc3cc(O)cc(O)c3c2=O)cc1`: 6.97 µM [inconclusive] (active) and 13.8 µM [activator] (active).
